Screening data as filed in PubChem BioAssay.
TEAD-YAP inh – TEAD-YAP interaction inhibition, primary screen, TEAD-YAP interaction inhibitor project, luminescence, HEK-TIYL cells | TEAD-Gal4/YAP UAS-luciferase luminescence | inhibition, % at 9.12 µM | 1.4% of 640,000 active | AID 1259422, 2018; in the data active = inhibition above about 32%;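 note: 0% = median of test compound wells and 100% = reference inhibitor wells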
FBW7 act – FBW7 E3 ligase activators, primary screen, biochemical, AlphaScreen, human; F-box/WD repeat-containing protein 7 (Homo sapiens), Q969H0; AlphaScreen FBW7–phospho-cyclin E peptide binding, activator screen; normalized activity (activation), % at 26.1 µM; 0.13% of 650,000 active; AID 1259310, 2017; in the data active = normalized activity above about 1.9%;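 note: purified mutant Fbw7 with reduced substrate affinity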
Target sequence (Q969H0 whole entry, looked up): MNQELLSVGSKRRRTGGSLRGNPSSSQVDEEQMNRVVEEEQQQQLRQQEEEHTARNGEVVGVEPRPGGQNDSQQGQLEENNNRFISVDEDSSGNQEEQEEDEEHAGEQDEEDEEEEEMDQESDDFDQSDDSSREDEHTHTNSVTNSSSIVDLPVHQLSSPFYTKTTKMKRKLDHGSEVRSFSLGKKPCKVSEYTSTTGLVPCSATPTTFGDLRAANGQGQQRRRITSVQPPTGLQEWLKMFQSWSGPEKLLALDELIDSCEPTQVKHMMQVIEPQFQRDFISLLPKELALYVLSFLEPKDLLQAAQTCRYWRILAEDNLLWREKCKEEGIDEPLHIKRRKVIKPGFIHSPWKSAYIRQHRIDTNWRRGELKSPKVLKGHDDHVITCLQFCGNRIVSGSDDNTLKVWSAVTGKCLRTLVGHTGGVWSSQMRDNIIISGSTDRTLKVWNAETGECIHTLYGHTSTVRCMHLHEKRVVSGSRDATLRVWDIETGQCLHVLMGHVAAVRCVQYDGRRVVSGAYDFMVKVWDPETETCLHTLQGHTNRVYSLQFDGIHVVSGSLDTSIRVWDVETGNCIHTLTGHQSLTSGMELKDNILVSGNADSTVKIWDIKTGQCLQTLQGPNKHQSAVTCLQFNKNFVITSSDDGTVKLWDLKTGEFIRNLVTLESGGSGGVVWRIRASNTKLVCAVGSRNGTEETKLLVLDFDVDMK
GPR151 activ – activators of human GPR151, primary screen, cell-based, PathHunter beta-arrestin, luminescence | G-protein coupled receptor 151 (Homo sapiens), Q8TDV0 | PathHunter beta-arrestin GPR151 cells | activation, % at 11.2 µM | 1% of 650,000 active | AID 1508602, 2020; in the data active = activation above about 4.9%;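 note: 0% = median of compound wells and 100% = cells with positive control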
MITF primary – MITF inhibitors, primary screen, biochemical, AlphaScreen, human | AlphaScreen MITF homodimerization, bead proximity signal | inhibition, % at 2.6 µM | 0.91% of 650,000 active | AID 1259374, 2018; in the data active = inhibition above about 50%;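 note: 0% = vehicle wells with protein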
* marks the source's active call; other numbers are inactive results. Rows were chosen to be rich in hits. Some 3.4% of all compounds tested hit in one or more screens of this group.

What do the screens show for `CC(=O)[C@@H]1[C@@H](c2ccccc2I)C(C#N)(C#N)[C@H]2C=Cc3ccccc3N12`?
TEAD-YAP inh: -2; FBW7 act: 0; GPR151 activ: -1; MITF primary: 10

What do the screens show for `O=C(O)CCc1ccc(-c2cnn3c(NCc4ccccn4)ccnc23)cc1`?
TEAD-YAP inh: 14; FBW7 act: -1; GPR151 activ: -1; MITF primary: 24

How did CC(CCc1ccccc1)Nc1ncnc2sccc12 (stereo not drawn) do in these assays?
TEAD-YAP inh: 51*; FBW7 act: 0; GPR151 activ: 2; MITF primary: 8

What do the screens show for `O=C(Nc1ccc(F)cc1)/C(Cl)=C/c1ccccc1`?
TEAD-YAP inh: -19; FBW7 act: 1; GPR151 activ: -3; MITF primary: 7

How did CCc1c(C)nc2ncnn2c1N1CCCC(C(=O)Nc2nnc(C)s2)C1 (stereo not drawn) do in these assays?
TEAD-YAP inh: 48*; FBW7 act: 0; GPR151 activ: 1; MITF primary: -1

What do the screens show for `COc1cccc(NC(=O)Cn2c(C)cc(=O)c3ccccc32)c1`?
TEAD-YAP inh: 54*; FBW7 act: 0; GPR151 activ: 0; MITF primary: 13

How did COc1cc(/C=C2\SC(N)=NC2=O)ccc1OC(=O)c1ccc(Cl)cc1 do in these assays?
TEAD-YAP inh: 8; FBW7 act: 0; GPR151 activ: 0; MITF primary: 7

How did O=c1c(/C=N/n2cnnc2)c(Sc2nc3ccccc3s2)nc2ccccn12 do in these assays?
TEAD-YAP inh: 4; FBW7 act: 0; GPR151 activ: 0; MITF primary: 1

Results for CC(C)(C)C1CCC(OC(=O)Nc2ccccc2)CC1 (stereo not drawn) ?
TEAD-YAP inh: -9; FBW7 act: 0; GPR151 activ: 1; MITF primary: -11

Results for Cc1ccccc1N(CC(=O)NCC1CCCO1)C(=O)CCC(=O)Nc1ccccn1 (stereo not drawn) ?
TEAD-YAP inh: -1; FBW7 act: 0; GPR151 activ: -1; MITF primary: 6

Results for CCC(=O)NC(c1ccccc1)c1ccc2cccnc2c1O (stereo not drawn) ?
TEAD-YAP inh: 82*; FBW7 act: -2; GPR151 activ: 0; MITF primary: 35

How did COc1cccc(OC)c1C(=O)Nc1ccc2c(c1)OCCO2 do in these assays?
TEAD-YAP inh: -7; FBW7 act: 0; GPR151 activ: 0; MITF primary: 4

What do the screens show for `Cn1c(=O)oc2cc(S(=O)(=O)N3CCCc4ccccc43)ccc21`?
TEAD-YAP inh: 55*; FBW7 act: 1; GPR151 activ: -1; MITF primary: 8

Results for CSc1ccc(/C=C/c2ccc3cccc(O)c3n2)cc1 ?
TEAD-YAP inh: 34*; FBW7 act: 0; GPR151 activ: -7; MITF primary: 13

Results for CC1(C)Cc2c(cnn2-c2ccc(Cl)cc2)-c2nc3ccccc3nc21 ?
TEAD-YAP inh: -1; FBW7 act: 0; GPR151 activ: 0; MITF primary: 15

Results for O=[N+]([O-])c1cc(CN2CCN(c3cccc(C(F)(F)F)c3)CC2)c(O)c2ncccc12 ?
TEAD-YAP inh: 20; FBW7 act: 0; GPR151 activ: -1; MITF primary: 19

What do the screens show for `COc1c(C)cc(C(=O)C2CCCN(S(=O)(=O)c3ccsc3)C2)cc1C` (stereo not drawn)?
TEAD-YAP inh: 44*; FBW7 act: 0; GPR151 activ: 1; MITF primary: 3

Results for CCOc1ccc(NC(=O)c2ccc(F)c(S(=O)(=O)N3CCCc4ccccc43)c2)cc1 ?
TEAD-YAP inh: 43*; FBW7 act: 1; GPR151 activ: 0; MITF primary: 15

How did Cc1ccc(NS(=O)(=O)c2ccc(NS(=O)(=O)c3ccc4c(c3)OCCO4)cc2)cc1C do in these assays?
TEAD-YAP inh: 4; FBW7 act: 0; GPR151 activ: -2; MITF primary: 1

How did Fc1ccc(-c2cc3nc4c(c(N5CCOCC5)n3n2)CCC4)cc1 do in these assays?
TEAD-YAP inh: 5; FBW7 act: 0; GPR151 activ: 1; MITF primary: 6

How did COc1ccc(CNC(=O)C2CC(c3ccccc3F)=NO2)cc1 (stereo not drawn) do in these assays?
TEAD-YAP inh: 0; FBW7 act: 0; GPR151 activ: 0; MITF primary: -11

How did COc1ccc(N2C(C(C)=O)=NN(c3ccccc3)C2c2ccccc2OCc2c(Cl)cccc2Cl)cc1 (stereo not drawn) do in these assays?
TEAD-YAP inh: 45*; FBW7 act: 1; GPR151 activ: 1; MITF primary: 3

How did CCOC(=O)c1cnc2c(OC)cccc2c1NC1CCCCCC1 do in these assays?
TEAD-YAP inh: 66*; FBW7 act: 0; GPR151 activ: 3; MITF primary: 3

What do the screens show for `COc1cc(Nc2cc(N3CCC(C)CC3)c3noc4c3c2C(=O)c2ccccc2-4)cc(OC)c1OC`?
TEAD-YAP inh: 43*; FBW7 act: 0; GPR151 activ: 3; MITF primary: 39

How did COC(=O)c1ccc(Nc2cc(C)nc3cc(Cl)ccc23)cc1 do in these assays?
TEAD-YAP inh: 49*; FBW7 act: 0; GPR151 activ: 0; MITF primary: -2

What do the screens show for `COc1ccc(C(=O)Nc2ccc3c(c2)OCCO3)cc1`?
TEAD-YAP inh: 66*; FBW7 act: 0; GPR151 activ: -7; MITF primary: 1

How did COc1ccc(C2Nc3ccc(C(=O)c4ccccc4)cc3NC3=C2C(=O)CCC3)cc1OC (stereo not drawn) do in these assays?
TEAD-YAP inh: 59*; FBW7 act: 0; GPR151 activ: -1; MITF primary: -9

Results for COc1ccc(CCNc2ncnc3c2nc(-c2ccc(N4CCOCC4)nc2)n3C(C)C)cc1 ?
TEAD-YAP inh: 59*; FBW7 act: 0; GPR151 activ: 1; MITF primary: -2

Results for CCOC(=O)c1cnc2c(C)c(C)ccc2c1NCc1ccco1 ?
TEAD-YAP inh: -10; FBW7 act: 0; GPR151 activ: 3; MITF primary: 6

Results for CCOc1ccc(NC(=O)c2ccc(F)c(S(=O)(=O)NC3CCCC3)c2)cc1 ?
TEAD-YAP inh: 69*; FBW7 act: 0; GPR151 activ: 2; MITF primary: 24

Results for O=C(O)CCC/C=C\C[C@@H]1CO[C@H](C(F)(F)F)O[C@@H]1c1ccccc1O ?
FBW7 act: 2.2*; GPR151 activ: 2; MITF primary: 5

What do the screens show for `COc1ccc(C(NC(C)=O)c2c(O)ccc3ccccc23)cc1` (stereo not drawn)?
TEAD-YAP inh: 62*; FBW7 act: 0; GPR151 activ: 1; MITF primary: -1

What do the screens show for `O=C(CCl)Nc1ccc(OC(F)F)cc1`?
TEAD-YAP inh: 35*; FBW7 act: 0; GPR151 activ: 0; MITF primary: 11

What do the screens show for `CC(=O)N1CCc2c(sc3c2c(=O)n(-c2ccccc2)c(=O)n3Cc2ccccc2)C1`?
TEAD-YAP inh: -2; FBW7 act: 0; GPR151 activ: 2; MITF primary: -3

What do the screens show for `O=c1c2ccccc2ncn1CCOCCOc1cccc2ccccc12`?
TEAD-YAP inh: 0; FBW7 act: 0; GPR151 activ: 1; MITF primary: 9

What do the screens show for `CC(C)(C)c1ccc(OCC(=O)Nc2ccncc2)c(Br)c1`?
TEAD-YAP inh: 34*; FBW7 act: 0; GPR151 activ: 1; MITF primary: -7
